Our source for the growth values is PubChem BioAssay (NCI).

The panel holds about 83,000 compounds, 20% with a hit somewhere; the sample as a whole holds those more often.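 For each line, cells grew in 96-well plates with the test compound present at a single concentration for 48 hours.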 Calls of active or inactive are those of the source. Rule for the calls: active = growth percent below 10; inactive = the rest.

In the assay the test system is MDA-MB-468 breast. The assay is described as follows: NCI-60 one-dose screen, 48 h (100 = growth as untreated, 0 = no growth, -100 = all killed). To be noted: 10 µM unless noted.
In the case of `Cn1cc(-c2csc(-c3cn(CCN)c4ccc(F)cc34)n2)c2cccnc21`, the growth is 20.2% (inactive).
Under `COC(=O)C(O)c1ccccc1` (stereo not given) stands 112% (inactive); under `COc1ccc(-c2nnc(SCC(=O)NC3=NN=C(c4ccccc4)CS3)o2)cc1`, 105% (inactive).
Under `Nc1ccc(/C=N/Nc2ccnc3c(N)cccc23)c2cccnc12` stands -38.4% (active); under `CCCCNc1cc(-c2cn[nH]c2-c2cc(C)cc(OC)c2)nc(-c2cccnc2)n1`, 78.4% (inactive).
